# Tests used:
# Assay in all cases: DAPPL (digital affinity profiling via proximity ligation, sequencing); 10 mM Tris-HCl pH 7.5, 50 mM NaCl, 1 mM DTT, 4% glycerol, room temperature, 30 min; GST-TFs on glutathione beads, 16-mer random dsDNA library, 0.1% formaldehyde crosslink after washing; high values mean tight binding
# [1] = biological target: T1, FLI1 (Homo sapiens, UniProt Q01543 1-452); settings: protein: recombinant; tags: N-terminal GST; dsDNA, one strand shown
# T1 sequence: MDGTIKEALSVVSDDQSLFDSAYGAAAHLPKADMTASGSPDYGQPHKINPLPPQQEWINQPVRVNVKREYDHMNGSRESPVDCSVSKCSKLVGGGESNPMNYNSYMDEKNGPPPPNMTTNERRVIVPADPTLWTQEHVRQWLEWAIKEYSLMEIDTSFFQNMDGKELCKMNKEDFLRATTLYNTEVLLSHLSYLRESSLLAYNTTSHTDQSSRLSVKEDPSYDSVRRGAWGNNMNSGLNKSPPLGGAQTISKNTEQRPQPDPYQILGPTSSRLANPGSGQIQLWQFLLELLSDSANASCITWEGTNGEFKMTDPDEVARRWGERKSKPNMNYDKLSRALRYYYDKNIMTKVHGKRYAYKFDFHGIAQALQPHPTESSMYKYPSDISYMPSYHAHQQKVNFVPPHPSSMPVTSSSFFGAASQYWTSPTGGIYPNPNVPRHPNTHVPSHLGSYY
# Summary of the method: (§1)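 Binding signal is defined as a hexamer's read frequency for one factor over its frequency for the tag-only sample. To obtain reads, GST-fused human transcription factors were expressed in yeast, captured on glutathione beads, barcoded with DNA and pooled with that sample. Pools met 200 nmole of a 16-mer random double-stranded DNA library in Tris/NaCl/DTT/glycerol buffer for 30 min at room temperature before washing, 0.1% formaldehyde crosslinking, proximity ligation (BsaI/T4 ligase, 1 h, 37 °C), PCR and Illumina NextSeq500 sequencing.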
# [2] = biological target: T2, ELK1 (Homo sapiens, UniProt P19419 1-428); settings: protein: recombinant; tags: N-terminal GST; dsDNA, one strand shown
# T2 sequence: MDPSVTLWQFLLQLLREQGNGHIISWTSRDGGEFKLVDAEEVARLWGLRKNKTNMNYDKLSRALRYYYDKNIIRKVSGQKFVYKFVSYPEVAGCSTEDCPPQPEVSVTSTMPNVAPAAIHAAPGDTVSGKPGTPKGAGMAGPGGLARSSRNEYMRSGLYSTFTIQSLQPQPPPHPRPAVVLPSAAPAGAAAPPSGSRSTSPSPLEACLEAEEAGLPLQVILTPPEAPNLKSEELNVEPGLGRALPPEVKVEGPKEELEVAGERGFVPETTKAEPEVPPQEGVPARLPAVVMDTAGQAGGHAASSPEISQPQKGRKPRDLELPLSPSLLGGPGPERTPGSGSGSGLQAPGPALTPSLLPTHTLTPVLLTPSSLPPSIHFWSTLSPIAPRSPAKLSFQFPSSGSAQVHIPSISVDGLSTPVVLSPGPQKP
# Summary of the method: as §1
# [3] = biological target: T3, GABPA (Homo sapiens, UniProt Q06546 1-454); settings: protein: recombinant; tags: N-terminal GST; dsDNA, one strand shown
# T3 sequence: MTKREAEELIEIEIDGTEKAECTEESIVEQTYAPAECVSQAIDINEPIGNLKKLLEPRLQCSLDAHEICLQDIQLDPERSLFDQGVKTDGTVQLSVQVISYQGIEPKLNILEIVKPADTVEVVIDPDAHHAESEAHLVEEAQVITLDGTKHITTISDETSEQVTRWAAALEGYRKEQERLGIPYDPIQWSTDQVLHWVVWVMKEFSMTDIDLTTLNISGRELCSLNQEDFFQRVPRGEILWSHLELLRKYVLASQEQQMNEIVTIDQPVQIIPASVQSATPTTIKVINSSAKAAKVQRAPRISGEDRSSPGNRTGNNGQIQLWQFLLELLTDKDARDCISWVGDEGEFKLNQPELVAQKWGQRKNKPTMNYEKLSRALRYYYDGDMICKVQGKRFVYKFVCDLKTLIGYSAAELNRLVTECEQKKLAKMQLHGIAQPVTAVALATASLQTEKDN
# Summary of the method: as §1
# [4] = biological target: T4, ERG (Homo sapiens, UniProt P11308 1-479); settings: protein: recombinant; tags: N-terminal GST; dsDNA, one strand shown
# T4 sequence: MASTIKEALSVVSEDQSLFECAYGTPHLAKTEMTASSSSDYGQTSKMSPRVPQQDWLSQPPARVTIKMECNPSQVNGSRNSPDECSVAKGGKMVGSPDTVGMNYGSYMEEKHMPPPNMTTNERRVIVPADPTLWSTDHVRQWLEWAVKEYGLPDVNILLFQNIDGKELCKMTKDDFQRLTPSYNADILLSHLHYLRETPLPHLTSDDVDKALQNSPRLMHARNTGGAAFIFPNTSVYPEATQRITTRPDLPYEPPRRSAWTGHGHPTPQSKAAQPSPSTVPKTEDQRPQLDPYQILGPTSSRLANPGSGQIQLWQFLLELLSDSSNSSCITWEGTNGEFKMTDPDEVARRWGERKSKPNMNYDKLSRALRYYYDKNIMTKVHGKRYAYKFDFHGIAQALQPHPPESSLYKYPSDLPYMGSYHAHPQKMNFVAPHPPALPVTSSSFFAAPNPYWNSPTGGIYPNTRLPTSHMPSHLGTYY
# Summary of the method: as §1
# [5] = biological target: ELF1 (Homo sapiens, UniProt P32519 1-619); settings: protein: recombinant; tags: N-terminal GST; dsDNA, one strand shown
# Sequence of ELF1 (P32519 whole entry): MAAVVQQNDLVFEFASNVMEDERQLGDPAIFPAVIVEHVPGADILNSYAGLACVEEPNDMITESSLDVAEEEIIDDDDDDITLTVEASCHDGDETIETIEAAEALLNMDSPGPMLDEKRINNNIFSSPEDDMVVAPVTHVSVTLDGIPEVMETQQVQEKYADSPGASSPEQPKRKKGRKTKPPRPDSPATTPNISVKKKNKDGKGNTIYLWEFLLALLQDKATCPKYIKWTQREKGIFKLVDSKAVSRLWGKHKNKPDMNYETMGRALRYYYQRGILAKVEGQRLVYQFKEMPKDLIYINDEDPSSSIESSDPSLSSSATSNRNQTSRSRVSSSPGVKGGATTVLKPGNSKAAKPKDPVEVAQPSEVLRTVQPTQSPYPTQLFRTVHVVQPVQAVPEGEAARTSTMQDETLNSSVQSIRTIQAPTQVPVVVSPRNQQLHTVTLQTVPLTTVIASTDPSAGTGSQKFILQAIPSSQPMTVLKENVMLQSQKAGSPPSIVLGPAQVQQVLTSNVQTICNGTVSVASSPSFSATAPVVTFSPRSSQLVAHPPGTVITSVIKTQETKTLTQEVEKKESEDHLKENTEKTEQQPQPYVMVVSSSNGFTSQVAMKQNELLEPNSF
# Summary of the method: as §1
# [6] = biological target: T5, EHF (Homo sapiens, UniProt Q9NZC4 1-300); settings: protein: recombinant; tags: N-terminal GST; dsDNA, one strand shown
# T5 sequence: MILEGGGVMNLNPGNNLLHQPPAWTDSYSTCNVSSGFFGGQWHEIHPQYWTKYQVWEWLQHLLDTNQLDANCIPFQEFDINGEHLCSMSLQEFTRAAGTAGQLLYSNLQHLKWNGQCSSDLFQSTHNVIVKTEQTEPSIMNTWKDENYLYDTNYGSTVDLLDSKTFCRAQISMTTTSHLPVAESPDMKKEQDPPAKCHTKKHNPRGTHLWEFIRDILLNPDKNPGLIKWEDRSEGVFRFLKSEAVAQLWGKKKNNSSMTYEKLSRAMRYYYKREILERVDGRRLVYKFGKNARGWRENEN
# Summary of the method: as §1
# [7] = biological target: SPI1 (Homo sapiens, UniProt P17947 1-270); settings: protein: recombinant; tags: N-terminal GST; dsDNA, one strand shown
# Summary of the method: as §1
# [8] = biological target: SPIB (Homo sapiens, UniProt Q01892 1-262); settings: protein: recombinant; tags: N-terminal GST; dsDNA, one strand shown
# Sequence of SPIB (Q01892 whole entry): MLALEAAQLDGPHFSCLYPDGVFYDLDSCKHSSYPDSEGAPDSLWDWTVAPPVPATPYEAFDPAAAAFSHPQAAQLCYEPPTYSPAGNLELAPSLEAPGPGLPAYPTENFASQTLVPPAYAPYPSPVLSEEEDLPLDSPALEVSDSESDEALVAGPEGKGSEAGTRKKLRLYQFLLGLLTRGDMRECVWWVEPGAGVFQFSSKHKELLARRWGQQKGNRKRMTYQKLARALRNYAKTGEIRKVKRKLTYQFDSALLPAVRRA
# Summary of the method: as §1
# [9] = biological target: T6, ELK3 (Homo sapiens, UniProt P41970 1-407); settings: protein: recombinant; tags: N-terminal GST; dsDNA, one strand shown
# T6 sequence: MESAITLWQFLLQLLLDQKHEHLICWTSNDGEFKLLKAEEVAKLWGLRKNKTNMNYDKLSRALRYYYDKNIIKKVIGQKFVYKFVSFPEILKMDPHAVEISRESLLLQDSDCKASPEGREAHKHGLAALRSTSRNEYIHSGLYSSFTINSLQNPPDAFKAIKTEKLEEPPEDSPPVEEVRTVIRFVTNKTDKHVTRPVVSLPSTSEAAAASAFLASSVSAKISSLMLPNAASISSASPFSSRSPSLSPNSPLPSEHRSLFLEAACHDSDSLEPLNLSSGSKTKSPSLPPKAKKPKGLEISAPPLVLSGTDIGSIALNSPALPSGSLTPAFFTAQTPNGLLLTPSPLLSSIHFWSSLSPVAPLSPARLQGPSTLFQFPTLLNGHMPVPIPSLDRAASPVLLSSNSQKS
# Summary of the method: as §1
# [10] = biological target: T7, FEV (Homo sapiens, UniProt Q99581 1-238); settings: protein: recombinant; tags: N-terminal GST; dsDNA, one strand shown
# T7 sequence: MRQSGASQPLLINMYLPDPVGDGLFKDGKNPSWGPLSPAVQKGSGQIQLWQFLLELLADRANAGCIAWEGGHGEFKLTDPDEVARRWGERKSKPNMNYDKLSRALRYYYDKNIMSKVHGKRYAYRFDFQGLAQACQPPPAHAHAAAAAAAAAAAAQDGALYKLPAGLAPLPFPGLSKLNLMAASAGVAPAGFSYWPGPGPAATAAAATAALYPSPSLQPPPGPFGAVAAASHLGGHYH
# Summary of the method: as §1
# [11] = biological target: ETV5 (Homo sapiens, UniProt P41161 1-510); settings: protein: recombinant; tags: N-terminal GST; dsDNA, one strand shown
# Sequence of ETV5 (P41161 whole entry): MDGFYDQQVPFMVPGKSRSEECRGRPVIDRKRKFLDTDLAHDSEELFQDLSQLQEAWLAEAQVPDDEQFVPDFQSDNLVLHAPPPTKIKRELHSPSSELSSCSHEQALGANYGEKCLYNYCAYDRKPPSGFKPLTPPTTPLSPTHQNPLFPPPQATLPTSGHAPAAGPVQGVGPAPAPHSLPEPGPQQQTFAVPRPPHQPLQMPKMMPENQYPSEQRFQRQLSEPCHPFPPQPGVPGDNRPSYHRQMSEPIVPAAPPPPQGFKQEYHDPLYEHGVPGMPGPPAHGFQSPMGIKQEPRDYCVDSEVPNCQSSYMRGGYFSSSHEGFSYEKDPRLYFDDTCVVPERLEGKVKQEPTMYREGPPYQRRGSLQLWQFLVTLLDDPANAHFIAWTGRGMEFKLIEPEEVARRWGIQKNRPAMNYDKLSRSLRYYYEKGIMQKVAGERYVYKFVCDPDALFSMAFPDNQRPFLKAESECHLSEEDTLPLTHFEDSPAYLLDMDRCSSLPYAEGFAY
# Summary of the method: as §1
# [12] = biological target: HSF1 (Homo sapiens, UniProt Q00613 1-529); settings: protein: recombinant; tags: N-terminal GST; chain copies: 3; dsDNA, one strand shown
# Sequence of HSF1 (Q00613 whole entry): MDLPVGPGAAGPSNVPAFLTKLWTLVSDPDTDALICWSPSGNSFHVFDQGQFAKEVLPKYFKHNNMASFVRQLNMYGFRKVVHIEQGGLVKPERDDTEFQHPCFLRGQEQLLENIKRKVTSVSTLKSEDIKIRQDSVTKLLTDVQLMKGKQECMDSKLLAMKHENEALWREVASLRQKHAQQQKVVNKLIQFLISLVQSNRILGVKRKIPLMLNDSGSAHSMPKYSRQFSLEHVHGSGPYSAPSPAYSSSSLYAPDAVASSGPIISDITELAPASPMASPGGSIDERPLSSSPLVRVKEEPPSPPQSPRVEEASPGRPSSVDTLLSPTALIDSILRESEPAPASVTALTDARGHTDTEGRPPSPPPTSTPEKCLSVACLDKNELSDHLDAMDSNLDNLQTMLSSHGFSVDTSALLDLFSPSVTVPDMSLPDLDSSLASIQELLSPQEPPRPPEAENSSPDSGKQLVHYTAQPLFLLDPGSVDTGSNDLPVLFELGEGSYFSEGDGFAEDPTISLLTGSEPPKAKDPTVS
# Summary of the method: as §1
# [13] = biological target: T8, SPIC (Homo sapiens, UniProt Q8N5J4 1-248); settings: protein: recombinant; tags: N-terminal GST; dsDNA, one strand shown
# T8 sequence: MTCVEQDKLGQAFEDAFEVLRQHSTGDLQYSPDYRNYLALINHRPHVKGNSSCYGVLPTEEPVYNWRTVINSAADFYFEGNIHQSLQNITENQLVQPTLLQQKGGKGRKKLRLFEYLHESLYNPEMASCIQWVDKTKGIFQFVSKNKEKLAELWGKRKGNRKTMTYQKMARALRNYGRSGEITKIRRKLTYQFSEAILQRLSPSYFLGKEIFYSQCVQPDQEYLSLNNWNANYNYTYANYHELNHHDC
# Summary of the method: as §1
# [14] = biological target: ELF4 (Homo sapiens, UniProt Q99607 1-663); settings: protein: recombinant; tags: N-terminal GST; dsDNA, one strand shown
# Sequence of ELF4 (Q99607 whole entry): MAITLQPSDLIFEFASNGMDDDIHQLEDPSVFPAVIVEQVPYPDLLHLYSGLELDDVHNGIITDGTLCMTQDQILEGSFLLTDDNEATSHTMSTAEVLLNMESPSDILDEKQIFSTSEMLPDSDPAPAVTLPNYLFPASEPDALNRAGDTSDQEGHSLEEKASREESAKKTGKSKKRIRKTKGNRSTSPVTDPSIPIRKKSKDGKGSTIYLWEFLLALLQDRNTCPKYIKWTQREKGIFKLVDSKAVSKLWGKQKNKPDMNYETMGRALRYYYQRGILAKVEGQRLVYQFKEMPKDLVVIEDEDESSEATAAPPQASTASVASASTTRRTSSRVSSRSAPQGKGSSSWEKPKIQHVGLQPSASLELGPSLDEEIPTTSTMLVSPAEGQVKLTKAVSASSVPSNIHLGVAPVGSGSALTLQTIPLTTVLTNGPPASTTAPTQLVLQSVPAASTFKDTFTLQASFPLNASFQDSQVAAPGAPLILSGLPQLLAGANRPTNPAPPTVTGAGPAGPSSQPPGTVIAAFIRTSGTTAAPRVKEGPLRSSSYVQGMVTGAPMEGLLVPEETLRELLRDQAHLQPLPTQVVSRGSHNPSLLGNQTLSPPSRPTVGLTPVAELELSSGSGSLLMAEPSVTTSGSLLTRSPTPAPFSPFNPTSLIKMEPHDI
# Summary of the method: as §1
# [15] = biological target: T9, ELK4 (Homo sapiens, UniProt P28324-2 1-405); settings: protein: recombinant; tags: N-terminal GST; dsDNA, one strand shown
# T9 sequence: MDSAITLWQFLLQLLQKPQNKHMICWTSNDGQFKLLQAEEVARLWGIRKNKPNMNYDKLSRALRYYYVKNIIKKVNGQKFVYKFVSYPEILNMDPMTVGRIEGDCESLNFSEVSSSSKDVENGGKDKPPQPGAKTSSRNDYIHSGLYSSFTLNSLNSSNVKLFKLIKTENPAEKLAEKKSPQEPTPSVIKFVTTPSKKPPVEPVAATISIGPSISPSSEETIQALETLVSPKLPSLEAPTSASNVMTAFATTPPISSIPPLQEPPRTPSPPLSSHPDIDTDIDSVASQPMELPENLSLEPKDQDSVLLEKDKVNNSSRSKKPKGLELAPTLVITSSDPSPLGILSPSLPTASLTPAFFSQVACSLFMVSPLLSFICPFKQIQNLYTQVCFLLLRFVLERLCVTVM
# Summary of the method: as §1
# [16] = biological target: T10, ETV2 (Homo sapiens, UniProt O00321 1-342); settings: protein: recombinant; tags: N-terminal GST; dsDNA, one strand shown
# T10 sequence: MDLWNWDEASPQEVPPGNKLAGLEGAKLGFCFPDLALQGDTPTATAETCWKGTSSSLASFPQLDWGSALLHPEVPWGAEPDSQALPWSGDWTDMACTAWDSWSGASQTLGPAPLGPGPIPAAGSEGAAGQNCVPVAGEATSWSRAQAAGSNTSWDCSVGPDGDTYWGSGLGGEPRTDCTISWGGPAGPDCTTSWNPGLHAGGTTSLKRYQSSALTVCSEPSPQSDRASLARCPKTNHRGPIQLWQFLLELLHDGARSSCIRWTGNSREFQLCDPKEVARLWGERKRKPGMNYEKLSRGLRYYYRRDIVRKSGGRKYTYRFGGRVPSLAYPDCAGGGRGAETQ
# Summary of the method: as §1
# [17] = biological target: T11, ELF3 (Homo sapiens, UniProt P78545 1-371); settings: protein: recombinant; tags: N-terminal GST; dsDNA, one strand shown
# T11 sequence: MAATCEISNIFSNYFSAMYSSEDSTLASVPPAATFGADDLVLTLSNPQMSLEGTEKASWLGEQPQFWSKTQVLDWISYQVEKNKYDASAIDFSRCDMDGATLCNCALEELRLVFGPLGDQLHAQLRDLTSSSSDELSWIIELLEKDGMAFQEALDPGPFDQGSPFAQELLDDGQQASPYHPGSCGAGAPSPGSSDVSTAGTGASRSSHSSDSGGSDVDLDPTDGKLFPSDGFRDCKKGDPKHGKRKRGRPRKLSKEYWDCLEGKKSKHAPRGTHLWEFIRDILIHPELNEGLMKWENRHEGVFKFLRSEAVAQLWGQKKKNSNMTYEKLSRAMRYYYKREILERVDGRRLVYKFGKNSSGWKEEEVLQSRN
# Summary of the method: as §1
# [18] = biological target: CRX (Homo sapiens, UniProt O43186 1-299); settings: protein: recombinant; tags: N-terminal GST; dsDNA, one strand shown
# Sequence of CRX (O43186 whole entry): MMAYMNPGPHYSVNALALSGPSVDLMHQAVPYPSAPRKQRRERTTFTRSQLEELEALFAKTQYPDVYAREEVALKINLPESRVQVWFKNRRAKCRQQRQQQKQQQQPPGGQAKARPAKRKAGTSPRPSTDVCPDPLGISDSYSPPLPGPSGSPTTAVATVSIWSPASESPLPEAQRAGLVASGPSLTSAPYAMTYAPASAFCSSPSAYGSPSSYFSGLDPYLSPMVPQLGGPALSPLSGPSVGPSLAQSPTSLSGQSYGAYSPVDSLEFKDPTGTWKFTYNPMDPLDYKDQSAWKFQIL
# Summary of the method: as §1
# [19] = biological target: ETV1 (Homo sapiens, UniProt P50549 1-477); settings: protein: recombinant; tags: N-terminal GST; dsDNA, one strand shown
# Sequence of ETV1 (P50549 whole entry): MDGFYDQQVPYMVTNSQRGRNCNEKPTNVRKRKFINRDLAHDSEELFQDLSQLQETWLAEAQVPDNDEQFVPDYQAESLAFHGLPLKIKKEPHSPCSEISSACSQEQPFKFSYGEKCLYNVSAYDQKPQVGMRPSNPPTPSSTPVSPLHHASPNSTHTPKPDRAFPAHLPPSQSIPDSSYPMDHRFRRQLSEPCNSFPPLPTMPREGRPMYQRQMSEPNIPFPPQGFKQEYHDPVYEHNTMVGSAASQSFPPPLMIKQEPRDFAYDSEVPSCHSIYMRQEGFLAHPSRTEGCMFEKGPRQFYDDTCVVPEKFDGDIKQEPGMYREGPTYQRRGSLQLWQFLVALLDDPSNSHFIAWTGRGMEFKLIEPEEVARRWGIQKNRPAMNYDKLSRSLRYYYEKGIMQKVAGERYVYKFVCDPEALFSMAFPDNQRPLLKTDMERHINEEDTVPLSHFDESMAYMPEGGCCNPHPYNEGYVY
# Summary of the method: as §1
sequence,measurement,setting,value
GTTCTC,binding signal,[1],"1.36 fold enrichment (6-mer frequency, TF over GST control)"
same,binding signal,[2],"1.18 fold enrichment (6-mer frequency, TF over GST control)"
same,binding signal,[3],"1.4 fold enrichment (6-mer frequency, TF over GST control)"
same,binding signal,[4],"1.27 fold enrichment (6-mer frequency, TF over GST control)"
same,binding signal,[5],"1.28 fold enrichment (6-mer frequency, TF over GST control)"
same,binding signal,[6],"1.22 fold enrichment (6-mer frequency, TF over GST control)"
same,binding signal,[7],"1.33 fold enrichment (6-mer frequency, TF over GST control)"
same,binding signal,[8],"1.35 fold enrichment (6-mer frequency, TF over GST control)"
same,binding signal,[9],"1.19 fold enrichment (6-mer frequency, TF over GST control)"
same,binding signal,[10],"1.32 fold enrichment (6-mer frequency, TF over GST control)"
same,binding signal,[11],"1.32 fold enrichment (6-mer frequency, TF over GST control)"
same,binding signal,[12],"2.29 fold enrichment (6-mer frequency, TF over GST control)"
same,binding signal,[13],"1.36 fold enrichment (6-mer frequency, TF over GST control)"
same,binding signal,[14],"1.28 fold enrichment (6-mer frequency, TF over GST control)"
same,binding signal,[15],"1.27 fold enrichment (6-mer frequency, TF over GST control)"
same,binding signal,[16],"1.33 fold enrichment (6-mer frequency, TF over GST control)"
same,binding signal,[17],"1.3 fold enrichment (6-mer frequency, TF over GST control)"
same,binding signal,[18],"1.28 fold enrichment (6-mer frequency, TF over GST control)"
same,binding signal,[19],"1.34 fold enrichment (6-mer frequency, TF over GST control)"
